Drawing on PubChem BioAssay AID463173 (ICCB-Longwood Screening Facility, Harvard Medical School, 2010), this text covers survival for 85 compounds.

Molecules are shown by their SMILES. Screen size: about 52,000 compounds; about 4,300 (8.3%) were called active. The entries come from a sample that favours actives as a whole. Values without a mark were called inactive. No stated cut-off is given here; in the data, active means survival mostly below about 52% (no sharp cut-off); inactive means mostly above about 56%.

In this assay the test system is DeltatarO mutant. Put plainly: growth inhibition of S. aureus wild type versus tarO mutant, primary screen, teichoic acid synthesis inhibitors, RN4220, OD600 (AID 463173). The following applies: OD600, 18 h, stronger effect = lower value, screened at 18.75 µg/mL (by protocol).
Consider `Cc1ccc(C)c(NC(=O)CN2C(=O)c3cccnc3Oc3ccc(C)cc32)c1`, for which the survival was 80%.

Consider `COC1CCCC(C(=O)Nn2c(C3CC3)nc3ccccc3c2=O)C1` (stereo not given), for which the survival was 69%.

Turning to `Cc1ccc2oc(-c3ccccc3C)nc2c1`, the survival is 105%.

`COc1cccc(-c2nc3c(C#N)c[nH]n3c2NC2CCCCC2)c1OC`: the survival was 60%.

In the case of `O=C(Cn1ncc2c3ccccc3n(Cc3ccc(F)cc3)c2c1=O)NCCC1=CCCCC1`, the survival was 85%.

Turning to `CC(NC(=O)c1ccc2c(c1)N(Cc1ccc(Cl)cc1)C(=O)CS2)c1ccccc1` (stereo not given), the survival was 48% (active).

Consider `Cc1cc(C)cc(OCC(=O)N(Cc2ccc(Cl)cc2)C2CCS(=O)(=O)C2)c1` (stereo not given), for which the survival was 59%.

Turning to `CCc1ccccc1N1CC(c2nc3ccccc3n2CCCCOc2ccccc2OC)CC1=O` (stereo not given), the survival was 80%.

With `CCCCNC(=O)CCC1N=C2c3ccccc3N=C(SCC(=O)NCCc3ccc(OC)c(OC)c3)N2C1=O` (stereo not given), the survival was 64%.

On to `COc1ccc(NC(=O)c2coc(C)c2)cc1`, for which the survival was 82%.

On to `CC(=O)N1c2c(cc(Br)cc2S(=O)(=O)NCc2ccccc2Cl)CC1C` (stereo not given), for which the survival is 46% (active).

Turning to `Cc1ccccc1C(=O)N(Cc1nc(-c2ccc(Cl)cc2)no1)C(C)C`, the survival is 78%.

Regarding `COc1ccc2oc(=O)c(C(=O)NCCc3c(C)[nH]c4c(C)cccc34)cc2c1`, the survival was 47% (active).

In the case of `Cc1ccc2nc(N(CCCN(C)C)C(=O)c3ccc(Br)s3)sc2c1`, the survival is 77%.

`Cc1cccc(N(CC(=O)NCCSc2ccc(Cl)cc2)S(=O)(=O)c2ccccc2)c1C`: the survival was 49%.

Turning to `COCCCNC(=O)Nc1cc(C(=O)NCc2ccc(OC)cc2)ccc1N1CCCC1`, the survival is 67%.

On to `O=C(COCc1cc(-c2ccc3c(c2)OCO3)on1)NCc1ccccc1Cl`, for which the survival is 70%.

With `CCN(C(=O)CCS(=O)(=O)c1ccc2c(c1)CCN2C(C)=O)c1cccc(C(F)(F)F)c1`, the survival was 101%.

As to `Cc1cc(C)c(NS(=O)(=O)c2ccc(-c3cnc(C4CC4)o3)cc2)c(C)c1`, the survival was 99%.

Regarding `CCOc1ccc(S(=O)(=O)N2CCC(N3CCN(Cc4ccc(C)cc4)C(=O)C3=O)CC2)cc1`, the survival was 77%.

On to `Cc1cccc(C(=O)N(Cc2ccco2)Cc2ccccc2F)c1`, for which the survival is 102%.

As to `CCNC(=O)Nc1ccc2nc(C)n(Cc3cccc(Cl)c3)c(=O)c2c1`, the survival is 104%.

As for `COc1cccc2cc(-c3nc(-c4ccc(C)cc4)c(C)s3)c(=O)oc12`, the survival was 46% (active).

As for `COC(=O)c1ccccc1NC(=O)c1c(NC(=O)c2ccco2)sc2c1CCC(C(C)(C)C)C2` (stereo not given), the survival is 137%.

On to `COc1ccc(OC)c(/C=C/C(=O)Nc2ccc(C(=O)OCCC(C)C)cc2)c1`, for which the survival is 33% (active).

Take `Clc1cccc(CNc2ncnc3c2nc2n3CCCC2)c1`: the survival is 88%.

For the compound `O=C(Nc1ccc(F)c(Cl)c1)c1ccc2c(Cl)c3c(nc2c1)CCCC3`, the survival was 118%.

Take `CCC(=O)Oc1c(Sc2ccc(Cl)cc2)c(C)nn1-c1ccccc1`: the survival is 13% (active).

For `O=C(NCc1cccs1)c1ccc(Cn2c(SCc3ccccc3)nc3cccnc32)cc1`, the survival is 71%.

In the case of `Cc1cc(C)c2c(n1)nn1c(C)c(CCC(=O)NCc3ccc(Cl)cc3)c(C)nc21`, the survival was 80%.

Regarding `Cc1ccc2oc(C(=O)Nc3sc4c(c3C(=O)NCc3ccco3)CCC4)cc(=O)c2c1`, the survival is 82%.

Turning to `CCOc1ccc(N2CC(c3nc4ccccc4n3CCC3CCCCC3)CC2=O)cc1` (stereo not given), the survival was 33% (active).

Take `Cc1nc(-c2ccc(S(=O)(=O)N3CCN(c4cccc(Cl)c4)CC3)cc2)co1`: the survival is 91%.

In the case of `Clc1cccc(CNNc2nc(N3CCCCC3)nc(N3CCCCC3)n2)c1`, the survival is 98%.

`Cc1ccc(NC(=O)Nc2ccc3snnc3c2)cc1C`: the survival was 66%.

Take `CN(C(=O)CSc1nc2ccccc2n1Cc1cccc(C(F)(F)F)c1)c1ccccc1`: the survival was 66%.

For the compound `Cc1cc(C)c(-c2n[nH]c3c2C(c2ccccc2F)N(CCO)C3=O)c(O)c1` (stereo not given), the survival was 77%.

Turning to `Nc1nn(-c2ccccc2)nc1C(=O)OCc1ccccc1`, the survival was 58% (active).

As to `CCOC(=O)c1c(C)oc2ccc(N(C(=O)c3ccncc3)S(=O)(=O)c3ccc(CC)cc3)cc12`, the survival is 60%.

On to `COc1ccccc1Cn1ccn(Cc2ccc(C)cc2)c(=O)c1=O`, for which the survival was 112%.

For `COc1ccc(CCNC(=O)C(C)n2nc(C)c3sc4ccccc4c3c2=O)c(OC)c1` (stereo not given), the survival is 58%.

For `CCOC(=O)c1ccc(NC(=O)c2c(NC(C)=O)sc3c2CCC(C)C3)cc1` (stereo not given), the survival was 47%.

In the case of `Cc1cccc(OCCCC(=O)Nc2sc3c(c2C(N)=O)CCC(C)C3)c1` (stereo not given), the survival was 73%.

For the compound `CCc1c(C)nc2nc(-c3ccccc3)nn2c1NCc1ccc(C)cc1`, the survival is -4% (active).

Consider `Cc1cccc(Oc2ccc3c(c2)Oc2ccccc2NC3=O)c1`, for which the survival was 73%.

Regarding `Cc1cccc(NS(=O)(=O)c2nnc(NC(=O)c3cccc(C)c3)s2)c1`, the survival is 61%.

For the compound `COc1ccc(CNC(=O)c2sc3nc[nH]c(=O)c3c2C)cc1`, the survival is 75%.

For the compound `Cc1noc(-c2ccc(-c3noc(-c4cccc(F)c4)n3)cc2)n1`, the survival is 76%.

As to `Oc1ccccc1-c1nc(-c2cccs2)c(-c2cccs2)[nH]1`, the survival is 0% (active).

Consider `COc1ccc(CNS(=O)(=O)c2ccc(-c3cc(C(F)(F)F)on3)s2)cc1OC`, for which the survival is 118%.

Take `Cc1ccc(Cl)cc1N1CCN(C(=O)C2CCN(Cc3nc(-c4cccc(Cl)c4)oc3C)CC2)CC1`: the survival is -8% (active).

Regarding `Cc1ccc(Cl)cc1NC(=O)CSCc1cnn(-c2ccccc2)c1-n1cccc1`, the survival was 70%.

`COc1cccc(NC(=O)c2oc3ccccc3c2NC(=O)COc2ccccc2C)c1`: the survival was 122%.

For `CC1CCc2onc(C(=O)N3CCN(c4cccc(Cl)c4)CC3)c2C1` (stereo not given), the survival is 69%.

In the case of `CCC(=O)N=c1sc2ccccc2n1-c1ccccc1`, the survival was 71%.

On to `O=C(Nc1nnc(S(=O)(=O)N2CCOCC2)s1)c1cccc(F)c1`, for which the survival is 80%.

For the compound `Cc1ccccc1Cn1ccn(-c2ccc(F)c(F)c2)c(=O)c1=O`, the survival is 76%.

As for `COc1ccc2cc(C(=O)NCc3ccc4c(c3)CCN4C(=O)c3ccc(F)cc3)[nH]c2c1`, the survival is 86%.

Regarding `Cc1ccc(CNS(=O)(=O)c2cc3c(cc2Cl)NC(=O)CO3)o1`, the survival is 106%.

Take `CC(C)(C)c1ccc(C(=O)NCC(c2ccco2)S(=O)(=O)c2ccc(F)cc2)cc1` (stereo not given): the survival was 126%.

With `COC(=O)c1ccc(NC(=O)c2cccc3c2C(=O)N(C2CCCCC2)C3)cc1`, the survival was 80%.

For the compound `Cc1ccc(Cl)cc1N1CCN(C(=O)c2c(C)oc3ncnc(N4CCOCC4)c23)CC1`, the survival is 89%.

For the compound `CC(=O)Nc1ccc(NC(=O)CCc2c(C)nc3c(c(C)nn3-c3ccc(C)cc3)c2C)cc1`, the survival was 114%.

Consider `Nc1nc(-c2ccco2)nn1C(=O)c1ccc(Cl)cc1Cl`, for which the survival was 91%.

With `COc1cc(S(=O)(=O)N2CCN(c3ccccc3F)CC2)c(OC)cc1Cl`, the survival was 87%.

As for `CCCCn1cnc2cc(NCc3ccc(OCC)cc3)ccc21`, the survival is 11% (active).

Take `O=C1OC(Nc2ccc3ncccc3c2)c2ccccc21` (stereo not given): the survival is 30% (active).

Consider `CN(C)CCCNc1nc(-c2ccc(Cl)cc2)cs1`, for which the survival was 132%.

In the case of `COc1ccc(C)cc1NC(=O)c1ccc(NS(=O)(=O)c2c(C)noc2C)cc1`, the survival is 83%.

As to `O=C(COc1ccc(Br)cc1Cl)Nc1ncn[nH]1`, the survival was 91%.

`COc1ccc(Cn2ccc3nc(C)c(C(=O)N4CCN(c5cccc(OC)c5)CC4)cc3c2=O)cc1`: the survival was 81%.

In the case of `CCc1cccc(C)c1NC(=O)C1CCN(c2nnc(C)c3c(C)n(-c4ccccc4)nc23)CC1`, the survival was 77%.

Regarding `COc1ccc(-c2nc3cc(NC(=O)COc4ccccc4C)ccc3o2)cc1`, the survival was 60%.

With `CCSc1nnc(NC(=O)c2cc(=O)c3cc(C)c(C)cc3o2)s1`, the survival is 44% (active).

As to `CCn1c(CC2C(=O)N(C)c3ccc(Br)cc32)nc2ccccc2c1=O` (stereo not given), the survival was 70%.

As to `COc1ccccc1CNC(=O)CCCCn1c(=O)c2ccccc2n(Cc2ccccc2F)c1=O`, the survival was 93%.

With `CC(C)Nc1nc(NC(N)=O)nc(NC(C)C)n1`, the survival was 104%.

Consider `CC(C)(C)C(=O)Nc1ccc(Cl)c(-c2nc3ccccc3[nH]2)c1`, for which the survival was 44%.

As to `COc1ccc(OC)c(CCNC(=O)c2ccc3c(c2)c(C)c(C)n3Cc2ccccc2)c1`, the survival is 79%.

As for `COc1ccccc1C(=O)Nc1ccc(NC(=O)c2cccs2)cc1`, the survival is 51%.

Take `Cc1cc(Nc2cccc(C(F)(F)F)c2)nc2ccc(NC(=O)c3ccc(N(C)C)cc3)cc12`: the survival is 55%.

Turning to `Cc1ccc(-n2c(SCC(=O)c3ccccc3)nc3c([nH]c4ccccc43)c2=O)cc1`, the survival was -5% (active).

Turning to `COc1ccc2c(c1)c1c(c(=O)n(Cc3ccccc3)c(=O)n1CC(=O)Nc1c(C)cccc1C)n2C`, the survival is 72%.

For the compound `Cc1ccc(Cl)cc1-n1c(=O)cc(N2CCN(c3ccc(F)cc3)CC2)[nH]c1=O`, the survival is 70%.

On to `Cc1nccn1S(=O)(=O)c1c(C(C)C)cc(C(C)C)cc1C(C)C`, for which the survival was 86%.
